Source: PubChem BioAssay (Broad Institute)
HSF-1 act = increases HSF-1 driven luciferase reporter signal. NIH3T3-HGL HSF-1 luciferase reporter, MG132, 8 h; 100% = twice DMSO control signal. activation, % at 9 µM. 300,000 tested, 1.7% active;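 active = mean replicate activation of at least 50% with a set share of replicates each reaching 50%; inconclusive = only one of those two conditions met; inactive = mean below 50% and too few replicates reaching it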
HSF1 inh = HSF1 inhibition. NIH3T3-HGL HSE-luciferase, MG132-induced, luminescence 8 h; stronger effect = lower value. activity change, negative = inhibition, % at 7.5 µM (by protocol). 300,000 tested, 0.77% active. AID 2098;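 active = more than half of replicate wells show activity change below -50%, luminescence cut by over half; inconclusive = some wells, but at most half, below -50%; inactive = no replicate well below -50%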;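 also: luciferase reports HSF-1 transcriptional activity via heat shock element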
Wnt act = activates Wnt/beta-catenin signaling in a reporter cell assay; activator, plate reader; 300,000 tested, 1.2% active; activation, % at 9.35 µM; in the data active = activation above about 30%, passing the limit was not always enough; inconclusive = no clear call, values can overlap the other calls
MITF TRPM1 HTS = activators of MITF-driven TRPM1 promoter activity in SK-MEL-5 cells; SK-MEL-5 TRPM1-promoter luciferase, 24 h; % of positive control, neutral wells = 0; activation, % at 12.5 µM; 300,000 tested, 0.75% active; AID 588334;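 active = mean activation of at least 80% with every replicate also reaching 80%; inconclusive = mean reaches 80% but some replicate falls short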
esBAF inh = SWI/SNF esBAF complex inhibition | reporter increase, % at 12.5 µM | AID 602393 | 350,000 tested, 2% active | mouse ES cells, Bmi1-luciferase knock-in reporter, 24 h; 100% = twice the neutral-well signal; in the data active = activation above about 40%; inconclusive = no clear call, values can overlap the other calls;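 also: a rise in the Bmi1 reporter signal indicates esBAF inhibition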
Ring1 derepress = esBAF inhibition confirmed by Ring1 de-repression. shares compounds with esBAF inh. 550 tested, under 10 active. fold change at 33 µM. AID 743176. mouse ESC E14, Ring1 mRNA RT-qPCR fold change;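 active = Ring1 gene expression raised more than 2-fold over untreated cells in both replicates at either tested dose; inconclusive = only one replicate above 2-fold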;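 also: Ring1 transcript normalised to actin housekeeping signal by TaqMan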
Fgf4 repress = esBAF inhibition confirmed by Fgf4 repression; Fgf4 expression fold change at 33 µM; 550 tested, 4% active; shares compounds with esBAF inh; AID 743177; mouse ESC E14, Fgf4 mRNA qPCR fold change; stronger effect = lower value;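 active = Fgf4 expression under 0.8 fold of control in both repeat measurements at one or both tested doses; inconclusive = under 0.8 fold in just a single repeat measurement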;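 also: Fgf4 transcript normalised to actin in duplex TaqMan qPCR; cells exposed to compound for 24 h before lysis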
Bmi1 derepress = de-represses Bmi1 in mouse ESCs, confirming esBAF inhibition | shares compounds with esBAF inh | mouse ESE14 ES cells, Bmi1 mRNA qPCR fold; stronger effect = higher value | fold change at 33 µM | 550 tested, under 10 active | AID 743180;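 active = Bmi1 expression fold change above 6 at either tested concentration, seen in replicate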;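 also: higher fold means more Bmi1 de-repression and stronger esBAF inhibition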
A549 cytotox = cytotoxicity in A549 cells; 550 tested, under 10 active; plate reader; AID 743188; cell viability change % (negative = cytotoxic), % at 25 µM, hits read low; shares compounds with esBAF inh; call rule not given here
HepG2 cytotox SP = HepG2 cell cytotoxicity at single point. plate reader; stronger effect = lower value. activity change, negative = inhibition, % at 25 µM. 550 tested, 4% active. shares compounds with esBAF inh; in the data active = activity change below about -50%
HEK293 cytotox SP = HEK293 cell cytotoxicity at single point | shares compounds with esBAF inh | plate reader | activity change, negative = inhibition, % at 25 µM, hits read low | 550 tested, 3% active; in the data active = activity change below about -38%, passing the limit was not always enough
Large screens that a line does not name were inactive (follow-up assays come after a bar, where shown). This is a sample that favours compounds with a hit; in the whole collection about 3.9% have one here.

O=C(Cc1ccccn1)c1ccc(Cl)cc1	MITF TRPM1 HTS 104, esBAF inh 100 | Ring1 derepress inactive | Fgf4 repress inactive | Bmi1 derepress inactive | A549 cytotox inactive | HepG2 cytotox SP inactive | HEK293 cytotox SP inactive
COc1ccc(C(=O)c2cn[nH]c2-c2cc(C)ccc2O)cc1	none
Cc1ccc(O)c(NC(=O)c2ccc3c(c2)C(=O)N(CC(C)C)C3=O)c1	esBAF inh 57.3 (no result: MITF TRPM1 HTS) | Ring1 derepress inactive | Fgf4 repress inactive | Bmi1 derepress inactive | A549 cytotox inactive | HepG2 cytotox SP inactive | HEK293 cytotox SP inactive
Cc1ccc(Nc2nc(-c3cccnc3)cs2)cc1Cl	esBAF inh 62.7 (no result: MITF TRPM1 HTS) | Ring1 derepress inactive | Fgf4 repress 0.74 | Bmi1 derepress inactive | A549 cytotox inactive | HepG2 cytotox SP inactive | HEK293 cytotox SP inactive
O=C(COC(=O)/C=C/c1ccc([N+](=O)[O-])cc1)NCc1ccco1	none
O=C(Nc1ccc(Cl)c(Cl)c1)c1ccncc1	esBAF inh 64.7 | Ring1 derepress inactive | Fgf4 repress inactive | Bmi1 derepress inactive | A549 cytotox inactive | HepG2 cytotox SP inactive | HEK293 cytotox SP inactive
CC(C)(CCO)NC(=S)NC1CC2C=CC1C2 (configuration not stated)	none (no result: esBAF inh)
N#C[C@H]1[C@H](c2ccc(C#Cc3ccccc3F)cc2)[C@@H](CO)N1C(=O)c1cccnc1	none (no result: HSF-1 act, HSF1 inh, Wnt act, MITF TRPM1 HTS)
O=C1c2ccccc2C2N1CCCN2C(=O)c1sc2ccccc2c1Cl (configuration not stated)	esBAF inh 64.4 (no result: HSF-1 act, HSF1 inh, MITF TRPM1 HTS) | Ring1 derepress inactive | Fgf4 repress inactive | Bmi1 derepress inactive | A549 cytotox inactive | HepG2 cytotox SP inactive | HEK293 cytotox SP inactive
CC(C)NC(=O)N(C)C[C@H]1Oc2cc(-c3cccnc3)ccc2S(=O)(=O)N([C@@H](C)CO)C[C@H]1C	none (no result: HSF-1 act, HSF1 inh, Wnt act, MITF TRPM1 HTS)
Cc1cccc(Oc2ccc(Cl)cc2N)c1	esBAF inh 72.0 | Ring1 derepress inactive | Fgf4 repress inactive | Bmi1 derepress inactive | A549 cytotox inactive | HepG2 cytotox SP inactive | HEK293 cytotox SP inactive
C[C@@H]1CN([C@@H](C)CO)C(=O)c2cc(NS(=O)(=O)c3ccccc3)ccc2O[C@H]1CN(C)C(=O)NC1CCCCC1	none (no result: HSF-1 act, HSF1 inh, Wnt act, MITF TRPM1 HTS)
COc1ccccc1C(=O)NCCC(=O)NC1CCC(C)CC1 (configuration not stated)	MITF TRPM1 HTS inconclusive, esBAF inh 72.8 (no result: HSF-1 act, HSF1 inh) | Ring1 derepress inactive | Fgf4 repress inactive | Bmi1 derepress inactive | A549 cytotox inactive | HepG2 cytotox SP inactive | HEK293 cytotox SP inactive
c1ccc(CCNc2nc(-c3ccncc3)cs2)cc1	none
CC(=O)Nc1ccc(CNc2nc3cc(-c4ccsc4)sc3c(=O)n2C)cc1	esBAF inh 78 (no result: HSF-1 act, HSF1 inh, Wnt act, MITF TRPM1 HTS) | Ring1 derepress inactive | Fgf4 repress inactive | Bmi1 derepress inactive | A549 cytotox inactive | HepG2 cytotox SP inactive | HEK293 cytotox SP inactive
O=C(Nc1cccc(Cl)c1Cl)c1ccc(-c2ccccc2)cc1	esBAF inh 74 (no result: Wnt act) | Ring1 derepress inactive | Fgf4 repress inactive | Bmi1 derepress inactive | A549 cytotox inactive | HepG2 cytotox SP inactive | HEK293 cytotox SP inactive
Cc1cc(C)c2c(ccc3ccccc32)n1	none (no result: HSF-1 act, HSF1 inh, esBAF inh)
C[C@@H]1CN([C@H](C)CO)C(=O)c2cc(NC(=O)Cc3ccccc3)ccc2O[C@@H](C)CCCCO[C@H]1CN(C)S(=O)(=O)c1ccccc1	none (no result: HSF-1 act, HSF1 inh, Wnt act, MITF TRPM1 HTS)
CNC[C@@H]1Oc2c(NS(=O)(=O)c3ccccc3)cccc2C(=O)N([C@@H](C)CO)C[C@H]1C	none (no result: HSF-1 act, HSF1 inh, Wnt act, MITF TRPM1 HTS)
S=c1[nH]nc(SCc2ccccc2)c2[nH]cnc12	esBAF inh 55.4 (no result: HSF-1 act, HSF1 inh) | Ring1 derepress inactive | Fgf4 repress inactive | Bmi1 derepress inactive | A549 cytotox inactive | HepG2 cytotox SP inactive | HEK293 cytotox SP inactive
COc1ccc(-c2cc3ccccc3s2)cc1[C@H]1[C@H]2C=CC[C@@H](C)[C@@H]2C(=O)N1Cc1ccccc1	Wnt act 37, esBAF inh 50 | Ring1 derepress inactive | Fgf4 repress inactive | Bmi1 derepress inactive | A549 cytotox inactive | HepG2 cytotox SP inactive | HEK293 cytotox SP inactive
CCc1ccc(N(C(=O)c2ccco2)C(C(=O)NC2CCCC2)c2cccnc2)cc1 (configuration not stated)	none
Cc1ccnc(NC(=O)c2ccc3c(c2)C(=O)N(CC(C)C)C3=O)c1	esBAF inh 74.3 | Ring1 derepress inactive | Fgf4 repress inactive | Bmi1 derepress inactive | A549 cytotox inactive | HepG2 cytotox SP inactive | HEK293 cytotox SP inactive
Cc1ccc(S(=O)(=O)Nc2cccc3c2O[C@H](CN(C)S(=O)(=O)c2ccc(C)cc2)[C@@H](C)CN([C@@H](C)CO)C3=O)cc1	none (no result: HSF-1 act, HSF1 inh, Wnt act, MITF TRPM1 HTS)
CCCCN(CCCC)Cc1ccc(C(=O)NNC(=O)Nc2ccc(Cl)cc2)o1	none
O=C(NC1CCCCC1)c1n[nH]c2c1CC(c1ccccc1)CC2 (configuration not stated)	esBAF inh 69.6 (no result: HSF-1 act, HSF1 inh) | Ring1 derepress inactive | Fgf4 repress inactive | Bmi1 derepress inactive | A549 cytotox inactive | HepG2 cytotox SP inactive | HEK293 cytotox SP inactive
CCCNC(=O)[C@H]1[C@H](CO)[C@H]2Cn3c(ccc(C4=CCCC4)c3=O)[C@@H]1N2	none (no result: HSF-1 act, HSF1 inh, Wnt act, MITF TRPM1 HTS)
N=c1c2c(ncn1Cc1ccco1)Oc1cc(O)ccc1C2c1ccccc1 (configuration not stated)	none (no result: esBAF inh)
COc1ccc(NC(=O)c2cc(-c3cccs3)on2)cc1	Wnt act inconclusive, MITF TRPM1 HTS 109.9, esBAF inh 62.1 | Ring1 derepress inactive | Fgf4 repress inconclusive | Bmi1 derepress inactive | A549 cytotox inactive | HepG2 cytotox SP inactive | HEK293 cytotox SP inactive
O=C(Nc1ccc2c(c1)OCO2)c1cccc(F)c1	Wnt act inconclusive (no result: esBAF inh)
Cc1ccc(C)c(OCc2nc3ccccc3[nH]2)c1	Wnt act 45.7, esBAF inh 66.3 | Ring1 derepress inactive | Fgf4 repress inactive | Bmi1 derepress inactive | A549 cytotox inactive | HepG2 cytotox SP inactive | HEK293 cytotox SP inactive
COc1ccc(C(=O)Nc2cccc(OC(=O)c3ccc(C)c(C)c3)c2)cc1	none
Cc1cc(=O)oc2cc(NC(=O)c3cccc(F)c3)ccc12	esBAF inh 68.3 | Ring1 derepress inactive | Fgf4 repress inactive | Bmi1 derepress inactive | A549 cytotox inactive | HepG2 cytotox SP inactive | HEK293 cytotox SP inactive
